The nature of experiment [1]: qHTS assay to identify small molecule agonists of the estrogen receptor alpha (ER-alpha) signaling pathway in the presence of an antagonist - cell viability counter screen (AID 1259386).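 Further: series mostly up to about 92 µM; cells exposed to compounds for 22 h at 37 °C before the viability read; nearly all actives have a fitted effect of over 30% in size.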 The essentials:
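VM7Luc4E2, stripped-serum pre-culture 5 d; 24hr plating; +ICI-182,780 10.0nM final; cpds 15 conc, 22hr, 37C/5% CO2; CellTiter-Fluor added at 21hr, fluorescence 1hr later.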
In general terms: In qHTS, concentration-response curves come from the screen itself.

The target of experiment [2] is Progesterone receptor (Homo sapiens) (UniProt P06401). As to the kind of experiment: qHTS assay to identify small molecule agonists of the progesterone receptor (PR) signaling pathway (AID 1346784; calls by dose curve; further: nearly all actives have a fitted effect of over 30% in size). The essentials: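 HEK 293T PR-UAS-bla reporter cells, 2% charcoal-stripped FBS; 6 hr settle at 37C/5% CO2, compound (DMSO) 16 hr, LiveBLAzer B/G FRET substrate 2 hr RT, fluorescence intensity read.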
Chain of Progesterone receptor (Homo sapiens) (P06401 whole entry, looked up): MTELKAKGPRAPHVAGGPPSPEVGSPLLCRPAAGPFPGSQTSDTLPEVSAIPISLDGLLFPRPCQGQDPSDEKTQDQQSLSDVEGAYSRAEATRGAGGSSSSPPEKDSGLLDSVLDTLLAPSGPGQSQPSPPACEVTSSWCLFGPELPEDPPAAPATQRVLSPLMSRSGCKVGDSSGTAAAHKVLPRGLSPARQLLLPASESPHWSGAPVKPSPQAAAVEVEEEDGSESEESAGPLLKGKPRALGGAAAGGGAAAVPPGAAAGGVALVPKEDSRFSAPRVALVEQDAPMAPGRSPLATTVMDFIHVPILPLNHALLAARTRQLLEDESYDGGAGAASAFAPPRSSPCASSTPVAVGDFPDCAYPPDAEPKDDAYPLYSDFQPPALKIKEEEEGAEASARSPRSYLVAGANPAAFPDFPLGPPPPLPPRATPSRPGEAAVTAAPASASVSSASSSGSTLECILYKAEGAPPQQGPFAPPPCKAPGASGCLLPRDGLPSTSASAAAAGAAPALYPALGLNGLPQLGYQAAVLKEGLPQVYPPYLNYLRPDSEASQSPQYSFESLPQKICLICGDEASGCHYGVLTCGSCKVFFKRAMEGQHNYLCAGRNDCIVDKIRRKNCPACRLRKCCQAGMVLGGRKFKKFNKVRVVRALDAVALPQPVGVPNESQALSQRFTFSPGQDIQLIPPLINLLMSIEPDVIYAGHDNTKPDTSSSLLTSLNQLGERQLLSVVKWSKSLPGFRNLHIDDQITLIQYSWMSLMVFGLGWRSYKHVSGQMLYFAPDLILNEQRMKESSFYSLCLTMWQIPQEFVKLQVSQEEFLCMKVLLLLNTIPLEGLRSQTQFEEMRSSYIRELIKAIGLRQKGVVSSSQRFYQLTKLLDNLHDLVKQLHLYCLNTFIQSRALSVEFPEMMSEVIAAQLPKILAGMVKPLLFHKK

The target is the same in experiment [3]. As to the kind of experiment: qHTS assay to identify small molecule antagonists of the progesterone receptor (PR) signaling pathway (AID 1346795; active means well fitted inhibition curve with a large enough effect in the signal ratio in the repeat runs, not every such curve was filed as active; the % refers to the signal ratio; further: potency means the concentration at half of the fitted maximal effect). The essentials: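 Beta-lactamase reporter, HEK293T PR-UAS-bla line; 2% charcoal-stripped FBS; 6 hr pre-incubation, 37C/5% CO2. Compound + R5020 1 nM final, 16 hr. LiveBLAzer B/G FRET substrate, 2 hr RT; fluorescence intensity read.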

Experiment [4] in a line: qHTS assay to identify small molecule antagonists of the progesterone receptor (PR) signaling pathway - cell viability counter screen (AID 1346798). Further: nearly all actives have a fitted effect of over 50% in size. Further: potency means the concentration at half of the fitted maximal effect. On activity change, negative = cytotoxicity: series mostly up to about 92 µM. The essentials: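 Luminescence readout (CellTiter-Glo, 30 min, RT) of viability in PR-UAS-bla HEK293T cells exposed to compound and R5020 agonist for 16 hr at 37C, 5% CO2; run in the same wells as the beta-lactamase reporter read.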

Experiment [5] is described as follows: qHTS assay to identify small molecule agonists of the progesterone receptor (PR) signaling pathway - cell viability counter screen (AID 1346799; calls by dose curve; further: nearly all actives have a fitted effect of over 45% in size; further: potency means the concentration at half of the fitted maximal effect). The essentials: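 HEK293T PR-UAS-bla, 3,000 cells/well, 2% charcoal-stripped FBS; 6 h settle, compound 16 h at 37C/5% CO2; LiveBLAzer 2 h RT, then CellTiter-Glo 30 min RT, luminescence read.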
Experiment [6] is described as follows: qHTS assay to identify small molecule antagonists of the TGF-beta/Smad signaling pathway - cell viability counter screen (AID 1346824). Further: nearly all actives have a fitted effect of over 50% in size. The essentials:
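SBE-bla HEK 293T cells, incubated overnight, then compound plus 0.25 ng/mL TGF-beta1 (stock added) for 5 hr at 37 C. Viability was read in the same wells by CellTiter-Glo luminescence after 30 min at room temperature.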

Experiment [7] can be described thus: qHTS assay to identify small molecule agonists of the TGF-beta/Smad signaling pathway - cell viability counter screen (AID 1346829). Further: top concentration of the series differs between compounds; nearly all actives have a fitted effect of over 45% in size. The essentials:
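HEK 293T SBE-bla line, 5 hr compound exposure at 37 C, multiplexed CellTiter-Glo viability read by luminescence.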

A short description of experiment [8]: qHTS assay to identify small molecule agonists of the TGF-beta/Smad signaling pathway (AID 1346859; active means well fitted activation curve with a large enough effect in the signal ratio in the repeat runs, not every such curve was filed as active; the % refers to the signal ratio; further: series mostly up to about 77 µM). The essentials: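 Read-out: fluorescence at 460 and 530 nm (405 nm excitation) after a 2 hr room-temperature incubation with beta-lactamase FRET substrate. SBE-bla HEK 293T cells had been treated with test compounds for 5 hr at 37 C.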
For experiment [9], the target named is Thyrotropin-releasing hormone receptor (Homo sapiens) (UniProt P34981). As to the kind of experiment: qHTS assay to identify small molecule antagonists of the thyrotropin-releasing hormone receptor (TRHR) signaling pathway (AID 1346877; active means well fitted inhibition curve with a large enough effect in the repeat runs, not every such curve was filed as active; further: series mostly up to about 51 µM). The essentials: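 Intracellular calcium fluorescence, read kinetically every second over 3 min, reports TRH-evoked signalling in HEK293 cells carrying TRHR. Test compounds were added 5 min ahead of a 1 nM TRH challenge.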
Chain of Thyrotropin-releasing hormone receptor (Homo sapiens) (P34981 whole entry, looked up): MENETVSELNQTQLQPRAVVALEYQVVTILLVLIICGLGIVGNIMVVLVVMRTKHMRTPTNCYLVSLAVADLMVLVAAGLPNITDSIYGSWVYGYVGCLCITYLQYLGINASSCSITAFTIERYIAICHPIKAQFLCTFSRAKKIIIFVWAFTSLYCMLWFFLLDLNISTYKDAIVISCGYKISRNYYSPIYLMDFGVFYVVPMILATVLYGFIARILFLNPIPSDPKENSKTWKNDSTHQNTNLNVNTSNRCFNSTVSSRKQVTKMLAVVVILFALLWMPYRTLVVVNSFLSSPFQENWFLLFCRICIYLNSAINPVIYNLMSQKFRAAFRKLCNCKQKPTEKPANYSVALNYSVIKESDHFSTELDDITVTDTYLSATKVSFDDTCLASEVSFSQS

Experiment [10] deals with Thyrotropin receptor (Homo sapiens) (UniProt P16473). As to the kind of experiment: qHTS assay to identify small molecule antagonists of the thyroid stimulating hormone receptor (TSHR) signaling pathway (AID 1259385; calls by dose curve; further: nearly all actives have a fitted effect of over 20% in size). The essentials:
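TSHR-HEK293 cells (800/well) plated 18 h, then compounds with Ro20-1724 and TSH at 1.5 ng/mL final, 30 min at room temperature. cAMP quantified by HTRF (cAMP-d2/anti-cAMP-cryptate, 1 h); 15 concentrations in triplicate.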

Unmarked numbers belong to inactive results. Results filed as inconclusive are left out. Calls of active or inactive are those of the source. Unless noted, the call rests on the fitted dose curve; in most records, active means well fitted curve in the direction sought with a large enough effect in the repeat runs; inconclusive means weak or mixed curves; inactive means no such curve, though single readings can be large; an effect the other way counts as inactive or inconclusive.
On the % scale 0 is the no-effect control and ±100 the full control effect.

Chain of Thyrotropin receptor (Homo sapiens) (P16473 whole entry, looked up): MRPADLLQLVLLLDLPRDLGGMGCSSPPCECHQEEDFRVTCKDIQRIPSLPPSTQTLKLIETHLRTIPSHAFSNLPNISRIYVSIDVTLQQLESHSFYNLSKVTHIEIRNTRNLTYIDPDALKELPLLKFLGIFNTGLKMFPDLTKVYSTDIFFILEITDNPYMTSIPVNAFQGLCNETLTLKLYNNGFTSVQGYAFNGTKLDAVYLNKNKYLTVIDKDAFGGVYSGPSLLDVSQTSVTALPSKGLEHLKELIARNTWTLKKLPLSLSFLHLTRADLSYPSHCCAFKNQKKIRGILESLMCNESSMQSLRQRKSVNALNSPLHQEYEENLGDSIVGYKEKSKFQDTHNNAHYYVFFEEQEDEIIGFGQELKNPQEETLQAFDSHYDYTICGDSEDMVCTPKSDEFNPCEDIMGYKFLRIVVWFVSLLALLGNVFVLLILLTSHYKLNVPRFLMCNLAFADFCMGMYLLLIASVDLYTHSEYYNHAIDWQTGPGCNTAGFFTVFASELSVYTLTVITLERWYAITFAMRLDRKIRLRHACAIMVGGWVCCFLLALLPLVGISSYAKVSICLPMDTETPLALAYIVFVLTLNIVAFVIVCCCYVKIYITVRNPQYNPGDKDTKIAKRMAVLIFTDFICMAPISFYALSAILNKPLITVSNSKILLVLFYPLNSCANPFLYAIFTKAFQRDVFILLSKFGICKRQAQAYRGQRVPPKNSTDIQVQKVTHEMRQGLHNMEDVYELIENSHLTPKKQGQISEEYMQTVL

`[O-][n+]1ccc(Cl)cc1`: the Potency result in [1], in experiment [2], in [3], in experiment [4] and in experiment [5] was “inactive” in each case. In addition, the compound was classed as inactive in [6], in experiment [7] and in experiment [8].

Turning to `Cc1ccc(Cl)c(OCC(O)CNC(C)(C)C)c1` (stereo unspecified), the Potency result in experiment [1], in experiment [2], in [3], in experiment [4] and in experiment [5] was “inactive” in each case. The compound was called inactive in [6], in experiment [7], in experiment [8] and in experiment [9].

Consider `Clc1cc(Cl)c2c(c1)N=C1CCCCCN1C2`, for which the Potency result in experiment [10], in experiment [2] and in experiment [5] was “inactive” each time. Also, the compound was called inactive in experiment [6], in experiment [7] and in experiment [9].

For the compound `O=C(O)c1ccc2cc(O)ccc2c1`, the Potency entry in experiment [1], in [2], in experiment [3], in [4] and in [5] was “inactive” each time. Also, the compound was classed as inactive in experiment [7], in experiment [8] and in [9].

Take `O=C(O)c1cccc(C(=O)O)c1C(=O)O`: the Potency result in experiment [10], in experiment [3] and in [4] was “inactive” in each case. Also, the call in experiment [6], in experiment [7], in experiment [8] and in [9] was inactive.

For the compound `O=C(O)c1ccc2c(c1)nc(C(=O)NC1CCN(C3CC3)CC1)n2Cc1cc(-c2ccc(Cl)s2)on1`, the figures for the activity change, negative = inhibition in experiment [10] and in experiment [3] were 2.44% [at 19 µM] and -15.4% [at 18.9 µM], respectively. Also, the activation in [2] was 1.53% [at 19 µM]. The activity change, negative = cytotoxicity in experiment [4] was -14.4% [at 18.9 µM]; in experiment [7] it was 20.2% [at 15.8 µM]. Also, the viability change, negative = cytotoxic in experiment [6] is 0.205% [at 15.8 µM].

For the compound `CC(=O)Nc1cccc(N)c1`, the Potency result in [1], in experiment [2], in experiment [3], in experiment [4] and in experiment [5] was “inactive” throughout. Further, the outcome in experiment [6], in experiment [7], in experiment [8] and in experiment [9] was inactive.

Turning to `c1ccc(CCNc2nc(-c3ccccc3)cs2)cc1`, the Potency result in [10], in experiment [2] and in experiment [5] was “inactive” in each case. For the same compound, the call in experiment [6], in experiment [7], in experiment [8] and in experiment [9] was inactive.

Consider `CC/C=C\CCO`, for which the Potency entry in experiment [1], in [2], in experiment [3], in experiment [4] and in [5] was “inactive” throughout. Moreover, the outcome in experiment [6], in experiment [7], in [8] and in experiment [9] was inactive.

Consider `O=C(Cl)c1cc(Cl)cc(Cl)c1`, for which the Potency result in [1], in experiment [2], in experiment [3], in experiment [4] and in experiment [5] was “inactive” throughout. Further, the outcome in experiment [6], in experiment [7], in experiment [8] and in experiment [9] was inactive.

As for `CC(CC(C#N)(c1ccccc1)C(C)C)N(C)C` (stereo unspecified), the Potency entry in experiment [1], in [2], in experiment [3], in experiment [4] and in experiment [5] was “inactive” throughout. For the same compound, the call in experiment [7] and in [8] was inactive.

For `CC(C(=O)O)c1ccc(/C=C2\CCCCC2=O)cc1` (stereo unspecified), the Potency entry in [1], in experiment [2], in experiment [3], in [4] and in [5] was “inactive” in each case. For the same compound, the compound was called inactive in experiment [6], in [7] and in [8].

With `CC(=O)c1cccnc1`, the Potency entry in experiment [1], in experiment [2], in experiment [3], in [4] and in experiment [5] was “inactive” each time. For the same compound, the compound was called inactive in experiment [6], in experiment [7] and in experiment [8].

With `CC1(COc2ccc(CC3SC(=O)NC3=O)cc2)CCCCC1` (stereo unspecified), the Potency result in [10] and in experiment [2] was “inactive” each time. Further, the compound was classed as inactive in [6], in experiment [7], in [8] and in experiment [9].

As for `C[C@H](N)C(=O)N[C@@H](C)C(=O)NC1[C@H]2CN(c3nc4c(cc3F)c(=O)c(C(=O)O)cn4-c3ccc(F)cc3F)C[C@@H]12` (stereo partly specified), the Potency entry in [10], in experiment [2] and in [4] was “inactive” in each case. In addition, the call in [7] and in [9] was inactive.

Take `Cc1ccc(S(=O)(=O)NC(=O)NC2CCCC2)cc1`: the Potency entry in experiment [10], in [2], in experiment [3] and in [4] was “inactive” each time. Also, the call in [6], in experiment [7], in [8] and in [9] was inactive.

`CC/C=C/CCO`: the Potency result in experiment [1], in experiment [2] and in experiment [3] was “inactive” each time. The figures for the Potency in [4] and in experiment [5] were 31.2 µM (active) and 19.7 µM (active), respectively. The call in experiment [6], in experiment [7], in [8] and in experiment [9] was inactive.

For `O=C(NC1CCN(CCc2c[nH]c3ccccc23)CC1)c1ccccc1`, the Potency entry in experiment [10], in experiment [2], in experiment [3], in experiment [4] and in experiment [5] was “inactive” each time. Besides, the compound was called inactive in experiment [6], in [7], in [8] and in [9].

Turning to `Nc1ccc(C(=O)Oc2ccccc2)c(O)c1`, the Potency entry in experiment [10], in experiment [2], in experiment [4] and in experiment [5] was “inactive” throughout. In addition, in experiment [3], the Potency was 23.7 µM (active). For the same compound, the outcome in experiment [6], in experiment [7], in [8] and in experiment [9] was inactive.

Regarding `Cc1c(Cl)cccc1[N+](=O)[O-]`, the Potency result in experiment [1], in experiment [2], in [3] and in [5] was “inactive” in each case. Further, the outcome in [6], in [7], in experiment [8] and in experiment [9] was inactive.

With `O=C(O)c1cccnc1Nc1cccc(C(F)(F)F)c1`, the Potency entry in experiment [1] and in [2] was “inactive” in each case. The compound was called inactive in experiment [6], in [7] and in experiment [8].

Regarding `S=c1[nH][nH]c(=S)s1`, the Potency result in experiment [1], in experiment [2], in [3] and in experiment [4] was “inactive” each time. The compound was called inactive in experiment [6], in [7] and in [8].

Regarding `C[C@]12CCC(=O)C=C1[C@@H]1C[C@@H]1[C@H]1[C@@H]3[C@@H]4C[C@@H]4[C@@]4(CCC(=O)O4)[C@@]3(C)CC[C@@H]12`, the Potency entry in experiment [4] is “inactive”. Besides, the compound was classed as inactive in [6], in experiment [7] and in experiment [9].

As to `Nc1ccccc1Nc1ccccc1`, the Potency result in [2] and in experiment [5] was “inactive” each time. The result in experiment [6], in experiment [7], in [8] and in experiment [9] was inactive.

Consider `c1ccc(CN(Cc2ccccc2)Cc2ccccc2)cc1`, for which the Potency entry in experiment [1], in experiment [2], in experiment [4] and in experiment [5] was “inactive” each time. The result in experiment [6], in experiment [7] and in experiment [8] was inactive.

Consider `CC(C)(O)C(=O)O`, for which the Potency entry in experiment [2] and in experiment [3] was “inactive” each time. Also, the call in experiment [7] and in experiment [8] was inactive.

Turning to `CCOC(C)OCC`, the Potency result in [1], in experiment [2], in experiment [3] and in experiment [4] was “inactive” throughout. Besides, the compound was called inactive in [6], in experiment [7], in [8] and in experiment [9].

For the origin of these results see PubChem BioAssay (Tox21).
